Screening data: PubChem, National Center for Advancing Translational Sciences (NCATS)
In the library only some 0.74% were active in any assay of this set; here they are far more common.
PINK1 expr mod: changes PINK1 expression. PINK1 immunofluorescence, high-content cytometry, 24 h. Potency, µM (doses to about 76.6 µM), for inactives: at the highest dose activation (PINK1 increase), usual class: activators. hit rate 0.2% among 410,000; active means well fitted activation curve with a large enough effect; inconclusive means small, poorly fitted or top-dose-only effect; cell line not stated here; further: potency means the concentration at half of the fitted maximal effect; % of control where 0% means no effect; nearly all actives have a fitted effect of over 65% in size
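Stable cell line, 250 cells/well, 12 h attachment; compounds pinned at 5 concentrations, 24 h; CCCP control. Fixed with nuclear dye, primary antibodies 12 h at 10 degrees C, secondary plus cell stain; laser-scanning cytometer read.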
LDHA block: inhibitors of human lactate dehydrogenase A; P00338; purified LDHA, NADH/diaphorase-resazurin fluorescence; hits give low values; activity change, % (values are at about 110 or 230 µM); hit rate 0.15% among 480,000; AID 1347041; in the data active means activity change below about -30%; inconclusive means mostly about -25% to -30%;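 further: plate controls were DMSO wells for no effect and wells without enzyme for full effect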
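Human LDH5 (2 nM) was incubated with 0.06 mM NADH and 0.2 mM pyruvate for 5 min at room temperature in Tris pH 7.4. Remaining NADH was coupled through diaphorase/resazurin, and resorufin fluorescence was read at 0 and 20 min.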
Vif-A3F inh: Vif-A3F binding inhibition; HeLa A3F-eYFP + Vif (tagged APOBEC3F with the HIV-1 protein that degrades it), YFP fluorescence increase; Potency, µM (top dose mostly 46.1 µM), for the others: at the highest dose activity, negative = active; hit rate 0.2% among 390,000; AID 602313; further: potency means the concentration at half of the fitted maximal effect; % of control where 0% means no effect; nearly all actives have a fitted effect of over 65% in size
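HeLa cells stably expressing Vif plus C-terminally eYFP-tagged A3F were seeded, incubated overnight at 37 deg C, dosed with compound, incubated overnight again at 37 deg C. Yellow fluorescence (Ex 488/Em 500-530) reported blocked Vif-mediated A3F-eYFP degradation.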
GRP78 ERSR act: inducers of ER stress response in human glioma cells. U87-MG GRP78 promoter luciferase reporter, 16 h. Potency, µM, inactives show at the top dose activation, most hits filed as activators. hit rate 0.02% among 420,000. AID 602332; further: potency means the concentration at half of the fitted maximal effect; series mostly up to about 76 µM; % of control where 0% means no effect; nearly all actives have a fitted effect of over 35% in size
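ERSR induction read as luciferase luminescence (Bright-Glo, 10 min at room temperature) in stably transfected human U87-MG glioma cells exposed to compounds for 16 h, using GRP78 as sensor.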
Vif-APOBEC3G blk: inhibitors of Vif-APOBEC3G interaction; AID 602310; Potency, µM (titrated, usually from 46.1 µM), without a hit: at the top dose activity, negative = active, actives largely listed as inhibitors; Q9HC16; HeLa A3G-eYFP + Vif (tagged APOBEC3G with the HIV-1 protein that degrades it), YFP fluorescence, overnight; hit rate 0.076% among 410,000; further: potency means the concentration at half of the fitted maximal effect; on the % scale 0 is the no-effect control and ±100 the full control effect; nearly all actives have a fitted effect of over 60% in size
Target sequence (Q9HC16 whole entry, looked up): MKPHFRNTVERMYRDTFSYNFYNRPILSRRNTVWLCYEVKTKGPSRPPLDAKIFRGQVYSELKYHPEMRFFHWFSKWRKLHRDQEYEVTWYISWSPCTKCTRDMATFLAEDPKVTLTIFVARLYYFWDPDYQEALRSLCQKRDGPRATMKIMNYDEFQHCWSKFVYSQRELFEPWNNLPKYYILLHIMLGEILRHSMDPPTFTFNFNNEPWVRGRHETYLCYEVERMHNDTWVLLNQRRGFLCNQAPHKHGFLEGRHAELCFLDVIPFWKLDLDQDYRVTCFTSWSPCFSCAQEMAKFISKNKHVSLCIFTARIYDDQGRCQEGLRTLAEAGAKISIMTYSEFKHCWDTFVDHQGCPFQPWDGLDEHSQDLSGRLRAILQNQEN
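HeLa cells stably expressing Vif and C-terminally eYFP-tagged A3G, seeded overnight at 37 deg C, then exposed to compound by pintool overnight at 37 deg C. Rise in yellow fluorescence (Ex 488/Em 500-530, Acumen) marks blocked Vif-driven A3G degradation.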
Akt phos inh: blocks phosphorylation of Akt; Neuro2A IGF-stimulated pAkt S473 HTRF, 20 min; hits give low values; activity change, % for hits at 50 µM; hit rate 0.32% among 360,000; AID 651550; in the data active means activity change below about -80%; inconclusive means mostly about -51% to -80%; further: on the % scale 0 is the no-effect control and ±100 the full control effect
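Single-point screen (50 µM final compound) in Neuro2A cells stimulated 20 min with 6 nM IGF at 37 deg C. After lysis, Ser473-phosphorylated Akt read by HTRF (ex 330 nm, em 615/665 nm) as the 665/615 ratio.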
* marks the source's active call; other numbers are inactive results; i = inactive; ? = inconclusive; nt = not tested or not shown; [ ] = dose if it differs, or a comment. Unless noted, the call rests on the fitted dose curve; in most records, active means well fitted curve in the direction sought with a large enough effect; inconclusive means small, poorly fitted or top-dose-only effect, or another doubt; inactive means no such curve, though single readings can be large; an effect the other way counts as inactive or inconclusive.

SMILES	PINK1 expr mod	LDHA block	Vif-A3F inh	GRP78 ERSR act	Vif-APOBEC3G blk	Akt phos inh
CCOC(=O)CC1=C(C(=O)OCC)C(c2ccncc2)C(C#N)=C(N)O1 (stereo not drawn)	0%	-6	-7%	-2%	-2%	-116%*
CCN(CC)CCN(C(=O)c1ccc2c(c1)CCCC2)c1nc2c(C)cccc2s1	45µM*	4	3%	-4%	2%	i
O=C(Nc1ccc(-c2ccccc2)cc1)c1ccc(Cl)cc1Cl	nt	-1	nt	nt	nt	nt
Cc1oc(-c2cccc(Cl)c2)nc1CN1CCC(C(=O)NCC2CCCO2)CC1 (stereo not drawn)	nt	0	2%	-3%	-2%	nt
O=C(Nc1c(Cl)cccc1Cl)c1cc(=O)n(Cc2ccccc2)c(=O)[nH]1	10µM*	-2	-2%	-1%	-7%	i
COc1ccc2c(C)cc(SCC#N)nc2c1	2%[38.3 µM]	0	22µM*	-3%	?	nt
O=C(NCCc1ccccc1)C1CCC(=O)N1CCc1ccccc1 (stereo not drawn)	3%	-6	8%	-4%	-2%	i
C=CCN1C(=O)c2cccc3c(N4CCCCC4)ccc(c23)C1=O	21%	0	7.1µM*	4%	?	i
O=C(CSc1nc2ccccc2s1)c1cc2ccccc2o1	-4%[38.3 µM]	-1	25µM*	1%	?	nt
COc1ccccc1OCC(=O)N/N=C/C=C/c1ccc([N+](=O)[O-])o1	?	4	10µM*	-8%	?	i
COc1cc(CN2CCN(Cc3ccc(SC)cc3)CC2)cc(OC)c1O	-3%	1	-12%	-2%	-5%	i
COc1ccc(OC)c(NC(=O)C2CC(=O)Nc3c(-c4ccc(F)cc4)cnn32)c1 (stereo not drawn)	nt	-2	nt	nt	nt	nt
Cn1c(=O)c2c(ncn2Cc2ccccc2F)n(C)c1=O	nt	-12	nt	nt	nt	nt
O=C(NCCNC(=O)c1cc(-c2ccccc2)nc2ccccc12)c1ccco1	nt	2	nt	nt	nt	nt
Cc1nc2c(-c3ccc(Cl)cc3)c(C)[nH]n2c(=O)c1Cc1ccccc1	35µM*	-8	17%	-2%	3%	i
CCCc1cc(=O)oc2cc(OCC(=O)Nc3ccc(S(N)(=O)=O)cc3)ccc12	1%	-37*	-9%	0%	2%	i
CN(CC(=O)Nc1ccccc1Cl)C1CCCCC1	6%	-9	3%	0%	3%	i
O=c1[nH]c(=O)n(Cc2ccco2)c2c1C(C(F)(F)F)(C(F)(F)F)N=C(c1ccc(F)cc1)N2	13µM*	-10	-2%	-3%	4%	i
Cc1ccc(CN2CCN(CC(=O)NCCCN3CCN(c4ccc(F)cc4)CC3)C2=O)cc1	-1%[38.3 µM]	-2	-1%	-1%	1%	i
O=C(CCC(=O)N1CCN(C(=O)c2cc3ccccc3[nH]2)CC1)NCCc1ccccc1	nt	-1	nt	nt	nt	nt
COc1cccc(-c2nnc(SCC(=O)Nc3cc(C)ccc3OC)n2N)c1	-3%	-18	-6%	0%	0%	-119%*
COc1ccc(Nc2nc(NCC(C)O)nc3c2cnn3-c2ccccc2)cc1 (stereo not drawn)	nt	6	nt	nt	nt	nt
CC[n+]1c(C=C2C=C(C)OC(C)=C2)sc2ccccc21	22µM*	9	?	-3%	5.6µM*	i
Cc1ccc(-c2cc(C(=O)O)c3ccccc3n2)cc1C	nt	10	nt	nt	nt	nt
Cc1ccc(-n2ccc(=O)c(C(=O)Nc3ccc(S(=O)(=O)Nc4onc(C)c4C)cc3)n2)cc1	0%	-62*	3%	3%	-1%	i
SMILES	PINK1 expr mod	LDHA block	Vif-A3F inh	GRP78 ERSR act	Vif-APOBEC3G blk	Akt phos inh
N#Cc1ccccc1COC(=O)c1cccc2ccccc12	nt	3	nt	nt	nt	nt
CCCC1C2C(=O)N(c3ccccc3)C(=O)C2ON1c1ccccc1 (stereo not drawn)	0%	-12	5%	-4%	0%	i
CCOC(=O)c1c(C)c(C(=O)Nc2ccc(N(C)C)cc2)c(C)n1CC	11µM*	0	2%	4%	-29%	?
CCC(C)(C)NC(=O)c1ccc2c(c1)N(CC(=O)OC)C(=O)C(C)(C)O2	10%[38.3 µM]	7	-1%	-6%	-2%	i
CCN1CCN(CCOCCOc2ccccc2)CC1	1%	-30*	-4%	0%	-2%	i
O=C(OCc1ccccc1)N1CCC2CC1c1cc(/C=C/CCCSc3ncccn3)ccc12 (stereo not drawn)	0%	-34*	-3%	0%	1%	i
COc1cccc(NC(=O)CN2CCN(c3ccccc3F)CC2)c1	0%	0	2%	-5%	-3%	-110%*
O=C(OCc1cn([C@@H]2CN(C(=O)C3CCCCC3)[C@@H](c3ccc(Cl)cc3)C[C@H]2O)nn1)c1ccccc1	3%	-35*	-2%	-2%	3%	i
CC1=[N+](C)c2c(ccc3cccnc23)C1(C)C	13µM*	5	?	-8%	?	i
COc1ccc(N=Cc2c(O)n(-c3cccc(C)n3)c(=O)c3ccccc23)c(OC)c1	45µM*	-4	10µM*	2%	?	i
O=C(CCS(=O)(=O)c1ccc(Br)s1)NCc1cccs1	1%[38.3 µM]	-8	-7%	5%	0%	-82%*
CCCCOCCCNC(=O)c1c(-c2ccccc2)noc1C	0%	-2	-6%	-5%	-3%	-122%*
Brc1ccc2c(c1)C(c1ccc(N3CCOCC3)cc1)=NNC(c1cccs1)=N2	-2%	4	-9%	32µM*	-13%	i
Cc1ccccc1-c1nc(C#N)c(NCC(C)C)o1	nt	2	nt	nt	nt	nt
CC(C)Cc1nnc(NC(=O)CSc2nc(=O)cc(N)n2-c2ccccc2)s1	0%	-11	-4%	-1%	-1%	-114%*
CCC1(C)CC(=O)N(c2ccc(C(=O)O)c(O)c2)C1=O (stereo not drawn)	-2%	0	-1%	-4%	1%	-114%*
O=C(CSc1nc(C2CC2)n(-c2ccccc2)n1)N1CCN(c2ccc(O)cc2)CC1	nt	-15	nt	nt	nt	nt
Nc1nc(N)c2cc([N+](=O)[O-])ccc2n1	2%	-30*	9%	0%	2%	i
Cc1cc(C)n(C(=O)/C(C#N)=N\Nc2ccccc2[N+](=O)[O-])n1	3%	0	5%	-5%	0%	i
CC(OC(=O)c1csc(NCc2ccccc2)n1)C(=O)N(C)Cc1ccccc1 (stereo not drawn)	nt	8	nt	nt	nt	nt
Cc1ccc(C(=O)N/C(=C/c2ccco2)C(=O)Nc2cccc(C)c2)cc1	-2%[38.3 µM]	4	-2%	-1%	-1%	i
O=C(NCCc1cccs1)c1ccc(Cl)cc1	2%	-10	-6%	-11%	1%	i
CCC(NC(=O)Cn1c(=O)c2c(ncn2C)n(C)c1=O)c1ccc(Cl)cc1 (stereo not drawn)	nt	3	nt	nt	nt	nt
